According to the supplement of paper PMC10981050:
Where “and” joins values, the source holds several entries; their conditions need not be identical. Identical values can stand only once. Counter-ions that a name gives are not always drawn.

Experiments:
Experiment in all cases: cell viability relative to vehicle control; higher = less cytotoxic
Conditions in all cases: 10 µM
K562 = tested on: K562
Method in brief: (§1)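 CRISPR-edited SRSF2 P95 mutant and isogenic wild-type clones of four leukaemia lines were screened against Selleck bioactive, kinase and epigenetic probe libraries, with identity-inconsistent compounds removed. Compounds were acoustically dispensed into 384-well plates at a single 10 µM dose, with 2000 cells in 50 µL medium per well. After 48 h, supernatant was removed and CellTiter-Glo luminescence was read. Viability was expressed as percent of the on-plate DMSO vehicle control, analysed in Genedata Screener.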

MARIMO = tested on: MARIMO
Method in brief: as §1

MOLM14 = tested on: MOLM14
Method in brief: as §1

OCI-AML2 = tested on: OCI-AML2
Method in brief: as §1

Row | SMILES | cell viability (K562; SRSF2 genotype: SRSF2 P95H/wt) | cell viability (K562; SRSF2 genotype: SRSF2 wt/wt) [%] | cell viability (MARIMO; SRSF2 genotype: SRSF2 P95H/wt) [%] | cell viability (MARIMO; SRSF2 genotype: SRSF2 wt/wt) [%] | cell viability (MOLM14; SRSF2 genotype: SRSF2 P95H/wt) [%] | cell viability (MOLM14; SRSF2 genotype: SRSF2 wt/wt) [%] | cell viability (OCI-AML2; SRSF2 genotype: P95H/wt) [%] | cell viability (OCI-AML2; SRSF2 genotype: wt/wt) [%]
1 | COc1cc(O)c2c(=O)c(O[C@@H]3O[C@H](CO)[C@@H](O)[C@H](O)[C@H]3O)c(-c3ccc(O[C@@H]4O[C@H](CO)[C@@H](O)[C@H](O)[C@H]4O)cc3)oc2c1 [Complanatuside] | 105% and 101% | 106 | 108 | 104 | 108 | 106 | 107 | 96.2
2 | C=C1C[C@@]23CC[C@H]4[C@@](C)(CCC[C@@]4(C)C(=O)O)[C@@H]2CC[C@@H]1C3 [Kaurenoic acid] | 105% and 103% | 107 | 105 | 101 | 112 | 103 | 104 | 106
3 | COc1ccc(-c2cc(=O)c3c(O)c(OC)c(O)cc3o2)cc1OC [Eupatilin] | 101% and 99.5% | 97 | 92.3 | 98.2 | 48.7 | 60.2 | 69.4 | 71.2
4 | O=C1NCCc2[nH]c(-c3ccncc3)cc21 | 50.4% and 42% | 63.5 | 12.7 | 7.5 | 1.91 | 0.86 | 4.1 | 14.9
5 | O=C(Nc1ncc(SCCN2CCCC2)s1)[C@]1(c2ccc(S(=O)(=O)C3CC3)cc2)C[C@H]1C1CCCCC1 | 0.72% and 0.66% | 0.58 | 2.32 | 11.5 | 0.59 | 0.51 | 0.46 | 0.55
6 | Cc1ccc2nc(NCCN)c3ncc(C)n3c2c1 | 37.6% and 36.4% | 34.5 | 7.18 | 3 | 1.38 | 0.62 | 2.44 | 13
7 | COCC1=C(C(=O)OC(C)OC(=O)OC(C)C)N2C(=O)[C@@H](NC(=O)/C(=N\OC)c3csc(N)n3)[C@H]2SC1 (stereo partly specified) [Cefpodoxime proxetil] | 103% and 105% | 92.6 | 91.9 | 100 | 90.4 | 95.7 | 90.3 | 94.9
8 | COc1ccc2cc3[n+](cc2c1O)CCc1cc2c(cc1-3)OCO2 [Berberrubine] | 104% and 100% | 111 | 112 | 98.3 | 109 | 109 | 103 | 99.1
9 | COc1ccc(-c2cc(=O)c3c(O)c(OC)c(O)c(OC)c3o2)cc1 [Lysionotin] | 104% and 98% | 98.9 | 97.9 | 114 | 64 | 76.8 | 74.8 | 83
10 | CC(NC(=O)C(Cc1ccccc1)NC(=O)OCc1ccccc1)C(=O)CF (stereo unspecified) | 102% and 101% | 96 | 92.9 | 111 | 94.3 | 101 | 98.8 | 94.9
11 | NC(=O)[C@@H](CCC(F)(F)F)N(Cc1ccc(-c2ncon2)cc1F)S(=O)(=O)c1ccc(Cl)cc1 | 92.5% and 98.1% | 93.9 | 84.8 | 96.6 | 88.2 | 97.9 | 106 | 104
12 | CC1=C(CSC(=S)N2CCCCC2)C(=O)c2ccccc2C1=O [PKM2 inhibitor(compound 3k)] | 3.74% and 0.42% | 8.02 | 0.75 | 0.85 | 0.19 | 0.21 | 0.2 | 1.51
13 | O=C(O)c1ccco1 [2-Furoic acid] | 95.7% and 95.1% | 103 | 95.9 | 108 | 98.5 | 101 | 97.5 | 102
14 | O=C(O)CCCNC(=O)c1cccnc1 [Pikamilone] | 109% and 105% | 119 | 97.1 | 105 | 99.9 | 106 | 114 | 118
15 | C[C@]1(O)C[C@@H](O)[C@]2(O)C=CO[C@@H](O[C@H]3O[C@H](CO)[C@@H](O)[C@H](O)[C@H]3O)[C@@H]21 [Harpagide] | 105% and 99.4% | 101 | 106 | 98.7 | 106 | 103 | 97.6 | 103
16 | O=C1O[C@H]([C@@H](O)CO)C(O)=C1O [Vitamin C (Ascorbic acid)] | 89.8% and 88.3% | 85.8 | 100 | 92.8 | 90.8 | 95.1 | 91 | 93
17 | Cc1c(-c2ccc(C(N)=O)c3[nH]c4cc(C(C)(C)O)ccc4c23)cccc1-n1cnc2ccccc2c1=O | 80.1% and 89.9% | 92.2 | 73.5 | 66.2 | 48.4 | 54.8 | 43.6 | 46.2
18 | OCCn1cc(-c2cnc3nnn(Cc4ccc5ncccc5c4)c3n2)cn1 | 96.9% and 99.3% | 104 | 105 | 102 | 99.4 | 100 | 97.9 | 97.9
19 | O=C(O)COCCN1CCN([C@H](c2ccccc2)c2ccc(Cl)cc2)CC1 [Levocetirizine Dihydrochloride] | 99% and 88.4% | 101 | 93.2 | 107 | 92.4 | 99.3 | 91.7 | 103
20 | Cc1cn([C@H]2C[C@H](O)[C@@H](CO)O2)c(=O)[nH]c1=O [Thymidine] | 98.3% and 88% | 98.2 | 96.6 | 102 | 92.5 | 99.7 | 91.8 | 99.9
21 | COc1cc2c(=O)c(-c3ccc(O)cc3)coc2cc1O[C@@H]1O[C@H](CO)[C@@H](O)[C@H](O)[C@H]1O [Glycitin] | 98% and 97.4% | 101 | 95.2 | 103 | 97.1 | 103 | 89.3 | 87

Row | SMILES | cell viability (K562; SRSF2 genotype: SRSF2 P95H/wt) | cell viability (K562; SRSF2 genotype: SRSF2 wt/wt) [%] | cell viability (MARIMO; SRSF2 genotype: SRSF2 P95H/wt) [%] | cell viability (MARIMO; SRSF2 genotype: SRSF2 wt/wt) [%] | cell viability (MOLM14; SRSF2 genotype: SRSF2 P95H/wt) [%] | cell viability (MOLM14; SRSF2 genotype: SRSF2 wt/wt) [%] | cell viability (OCI-AML2; SRSF2 genotype: P95H/wt) [%] | cell viability (OCI-AML2; SRSF2 genotype: wt/wt) [%]
22 | C1CCN2C[C@@H]3C[C@@H](CN4CCCC[C@@H]34)[C@H]2C1 [Sparteine] | 95% and 97.6% | 91.1 | 96.8 | 94.9 | 99 | 94.8 | 97.5 | 94.3
23 | Cc1cc(Cl)ccc1OCCCC(=O)NO [Droxinostat] | 83.6% and 88.4% | 85.2 | 76.4 | 89.8 | 84.8 | 87.1 | 79.3 | 80.7
24 | CC(C)[C@H](NC(=O)OCc1ccccc1)C(=O)N[C@@H](C)C(=O)N[C@@H](CC(=O)O)C(=O)CF | 109% and 102% | 106 | 99.8 | 102 | 104 | 104 | 102 | 97.4
25 | CS(=O)(=O)c1ccc(-c2nnc(/C=C/c3nnc(-c4ccc(C#N)cc4)o3)n2-c2ccccc2Cl)nc1 | 105% and 94.2% | 101 | 104 | 108 | 106 | 103 | 99 | 110
26 | Cc1[nH]nc(C(F)(F)F)c1Cc1sc2c(c1C(=O)N1C[C@](C)(O)CO1)c(=O)n(C)c(=O)n2C(C)C | 40% and 62.9% | 61.3 | 90.5 | 103 | 92.8 | 89.3 | 99.7 | 99.9
27 | CCOC(=O)c1cc2ccccc2oc1=O [Ethyl Coumarin-3-carboxylate] | 96.8% and 96.2% | 92.9 | 94.3 | 97.2 | 88.7 | 98 | 95 | 96.8
28 | CO[C@H]1O[C@@H]2O[C@@]3(C)CC[C@H]4[C@H](C)CC[C@@H]([C@H]1C)[C@@]24OO3 [Artemether] | 84.4% and 83.7% | 80.4 | 81 | 90.5 | 85.6 | 90.1 | 86.3 | 86.6
29 | CCOC(=O)C=Cc1ccc(OC)cc1 [Ethyl 4-Methoxycinnamate] | 86% and 83.2% | 80 | 81.3 | 88.4 | 83.9 | 84.5 | 84.6 | 83.5
30 | CCC(CC)CC1(C(=O)Nc2ccccc2SC(=O)C(C)C)CCCCC1 | 94.6% and 96.2% | 103 | 96 | 97.5 | 90.1 | 95.5 | 83.2 | 85.5
31 | COc1cc(C[C@@H](CO[C@@H]2O[C@H](CO)[C@@H](O)[C@H](O)[C@H]2O)[C@H](CO[C@@H]2O[C@H](CO)[C@@H](O)[C@H](O)[C@H]2O)Cc2ccc(O)c(OC)c2)ccc1O [Secoisolariciresinol diglucoside] | 96.7% and 93.6% | 98.9 | 90 | 101 | 101 | 98.5 | 96.8 | 104
32 | COc1cc2ncnc(Nc3cccc(Cl)c3)c2cc1OC [AG-1478 (Tyrphostin AG-1478)] | 75% and 83.2% | 76.4 | 81.7 | 90 | 59.7 | 67.6 | 58 | 62.2
33 | CCc1cc2c(cc1N1CCC(N3CCOCC3)CC1)C(C)(C)c1[nH]c3cc(C#N)ccc3c1C2=O | 91.7% and 98.6% | 105 | 63.9 | 86.3 | 66.7 | 80.5 | 71.7 | 52.2
34 | O=c1cc(-c2ccc(O)cc2)oc2cc(O)cc(O)c12 [Apigenin] | 102% and 96.4% | 96 | 85.9 | 99.8 | 55.4 | 57.5 | 67.9 | 63.6
35 | C=C1C[C@@]23CC[C@H]4[C@@](C)(CCC[C@@]4(C)C(=O)O[C@@H]4O[C@H](CO)[C@@H](O)[C@H](O)[C@H]4O)[C@@H]2CC[C@]1(O[C@@H]1O[C@H](CO)[C@@H](O)[C@H](O[C@@H]2O[C@H](CO)[C@@H](O)[C@H](O)[C@H]2O)[C@H]1O[C@@H]1O[C@H](CO)[C@@H](O)[C@H](O)[C@H]1O)C3 [Rebaudioside A] | 95.1% and 100% | 102 | 98.8 | 106 | 105 | 102 | 104 | 105
36 | COc1ccc2cc1Oc1ccc(cc1)C[C@H]1c3cc(c(OC)cc3CCN1C)Oc1c(O)c(OC)cc3c1[C@H](C2)N(C)CC3 [(+)-Fangchinoline] | 4.1% and 4.98% | 3.92 | 12.2 | 1.33 | 0.71 | 0.57 | 0.52 | 0.71
37 | Nc1ncnc2c1ncn2[C@@H]1O[C@H](CO)C[C@H]1O [Cordycepin] | 94.3% and 102% | 89.3 | 90.4 | 99 | 102 | 102 | 94.1 | 112
38 | C=C(Cc1ccccc1Cl)C(=O)OCC | 95.9% and 107% | 91.8 | 107 | 100 | 96.2 | 98.2 | 106 | 101
39 | COc1cc(CCc2cc(NC(=O)c3ccc(N4CC(C)NC(C)C4)cc3)n[nH]2)cc(OC)c1 (stereo unspecified) | 68.8% and 79.7% | 59.6 | 46 | 42.1 | 14.4 | 21.5 | 8.06 | 17.9
40 | CC(C)CCCC(C)C1CCC2C3CCC4CC(O)CCC4(C)C3CCC12C (stereo unspecified) [Dihydrocholesterol] | 93% and 100% | 92.6 | 95.2 | 97.3 | 90.2 | 97.6 | 98.3 | 97.6
41 | C[C@@H]1COC(Nc2ccc3ncnc(Nc4ccc(OCc5nccs5)c(Cl)c4)c3c2)=N1 [Varlitinib] | 86.5% and 83.2% | 88.1 | 89.2 | 109 | 91.7 | 96.3 | 87 | 88.2
42 | O=C(Nc1cccnc1)N1CCC(Cc2cccc(Oc3ccc(C(F)(F)F)cn3)c2)CC1 | 42% and 43.6% | 44.4 | 43.6 | 35.1 | 51.2 | 28.9 | 38.3 | 27.1
